Screening data deposited in PubChem BioAssay by National Center for Advancing Translational Sciences (NCATS).
HT1080 IDH1KD tx: qHTS for induction of synthetic lethality in tumor cells producing 2HG: qHTS for the HT-1080-IDH1KD cell line. Potency, µM (titrated, usually from 46.1 µM), for inactives: at the top dose activity, negative = toxicity, actives largely listed as cytotoxic. AID 686971, 2013. 360,000 compounds, 2% hits. HT-1080 IDH1 knockdown viability, ATP luminescence, 48 h;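 also: potency is read from the fitted curve at half-maximal effect; 0% = DMSO wells and -100% = cell-free medium wells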
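IDH1KD HT-1080 cells, 750/well, RPMI + 5% FBS; compound pinned after 2 h settling; 48 h, 37 °C; CellTiter-Glo luminescence; % activity normalised to DMSO and no-cell wells; curves fitted, classed by r2 and efficacy.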
IL1B secr inh: qHTS for Inhibitors of Inflammasome Signaling: IL-1-beta AlphaLISA Primary Screen; THP-1 LPS/ATP IL-1B secretion, AlphaLISA, 16 h; stronger effect = lower value; activity change, % at 57.5 µM; 360,000 compounds, 4.7% hits; in the data active = activity change below about -50%; inconclusive = mostly about -30% to -49%
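THP-1 cells pretreated 1 hr with compounds (up to 57.5 uM final), then stimulated with LPS (250 ng/mL final) plus ATP (1.25 mM final); secreted IL-1B measured by AlphaLISA after 16 hr, decreased signal indicating inhibition.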
HT1080NT lethal: qHTS for induction of synthetic lethality in tumor cells producing 2HG: qHTS for the HT-1080-NT fibrosarcoma cell line | HT-1080-NT fibrosarcoma viability, CellTiter-Glo ATP luminescence, 48 h | Potency, µM (doses to about 46.1 µM), inactives show at the top dose activity, negative = less viability, usual class: cytotoxic | 360,000 compounds, 1.6% hits | AID 686970, 2013;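 also: NT is the 2HG producing partner of a matched IDH1 knockdown line; potency is read from the fitted curve at half-maximal effect; 0% = DMSO-treated cells and -100% = media-only wells without cells; nearly all actives have a fitted effect of over 55% in size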
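750 cells/well, RPMI + 5% FBS; 2 h settle, compound pin-transfer, 48 h at 37 degrees C. CellTiter-Glo 10 min RT, luminescence. Normalized to DMSO and media-only wells.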
ELG1 DNA repair: qHTS screen for small molecules that inhibit ELG1-dependent DNA repair in human embryonic kidney (HEK293T) cells expressing luciferase-tagged ELG1; HEK293T ELG1-luciferase reporter, luminescence, 16 h; DNA damage induced by 5-fluorouridine; Potency, µM (series often up to 46.1 µM), inactives show at the top dose activity change, negative = inhibition, usual class: inhibitors; 330,000 compounds, 2.3% hits; AID 504467, 2011; also: potency is read from the fitted curve at half-maximal effect; nearly all actives have a fitted effect of over 55% in size
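Luminescence from the luciferase reporter, measured 30 min after ONE-Glo reagent at room temperature, was the read-out. Beforehand, 2,000 cells per well were exposed for 16 hr at 37 °C to 5-fluorouridine together with compound or vehicle.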
TDP1 cell CPT: qHTS for Inhibitors of human tyrosyl-DNA phosphodiesterase 1 (TDP1): qHTS in cells in presence of CPT. chicken DT40 Tdp1-/-;hTDP1 cells + 20 nM CPT, ATP luminescence, 48 h. Potency, µM (titrated, usually from 46.2 µM), for the others: at the highest dose activity change, negative = growth inhibition, most hits filed as inhibitors. 420,000 compounds, 12% hits; also: potency is read from the fitted curve at half-maximal effect; nearly all actives have a fitted effect of over 55% in size
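Cell growth measured by CellTiter-Glo luminescence after a minimum 48 h, 37 C compound exposure with 20 nM CPT in Tdp1-knockout DT40 cells stably expressing hTDP1, seeded 400/well; qHTS titration format.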
DT40 TDP1 no CPT: qHTS for Inhibitors of human tyrosyl-DNA phosphodiesterase 1 (TDP1): qHTS in cells in absence of CPT; DT40 Tdp1-/- hTDP1 cells, no CPT, ATP luminescence, 48 h; Potency, µM (highest dose often 46.2 µM), without a hit: at the highest dose activity change, negative = growth inhibition, most hits filed as inhibitors; 420,000 compounds, 15% hits; also: potency is read from the fitted curve at half-maximal effect; nearly all actives have a fitted effect of over 55% in size
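Luminescent ATP content (CellTiter-Glo) served as the growth readout. Knockout chicken DT40 cells expressing human TDP1 were exposed to compounds without camptothecin for a minimum 48 hr at 37 °C.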
* marks the source's active call; other numbers are inactive results; ? = inconclusive; nt = no result shown; [ ] = remark or other dose. Shown are actives, neighbours in structure and some others; about 19% of the full set was active somewhere. Unless noted, calls follow the shape of the dose curve; as a rule, active = well fitted curve in the direction sought with a large enough effect; inconclusive = small, poorly fitted or top-dose-only effect, or another doubt; inactive = no such curve, though single readings can be large; an effect the other way counts as inactive or inconclusive. Unless noted, % is scaled to controls: 0 for no effect and ±100 for the full control effect.

SMILES	HT1080 IDH1KD tx	IL1B secr inh	HT1080NT lethal	ELG1 DNA repair	TDP1 cell CPT	DT40 TDP1 no CPT
COC(=O)C(Cc1ccccc1)NC(=O)CCCC(=O)NCc1cccc(OC)c1 (stereo not given)	3.9%	12.4	4.7%	?	1.8%	-15.8%
CC[C@]12c3[nH]c4cc(-c5ccco5)ccc4c3CCN1C(=O)[C@@H](CC(=O)NCCCN(C)C)C[C@@H]2C(=O)N1CCN(C(=O)c2ccco2)CC1	5.3%	11.2	5.7%	5.1%	-3.9%	-24.7%
COc1ccc(-c2nc3ccc(C)cn3c2Cc2ccc(C)cc2)cc1OC	-27.4%	-18.7	-21.5%	nt	23.1µM*	14.6µM*
Cn1nccc1C(=O)NCc1ccc2c(c1)CCN2C(=O)c1ccccc1	nt	nt	nt	nt	-0.5%	-20.9%
CSc1ccc(NC(=O)C2(C)CCN2C(=O)Cc2ccc(C(C)(C)C)cc2)cc1 (stereo not given)	?	-6.5	?	nt	23.1µM*	?
Cc1cccc(NC(=O)CN2CCN(C(=O)c3ccc(OCc4cn5ccccc5n4)cc3)CC2)c1C	-1.9%	?	-8.4%[9.24 µM]	?	18.4µM*	9.2µM*
Cc1nc(NC(=O)/C=C/c2ccco2)sc1C	?	22.4	-11.7%	?	5.17µM*	5.8µM*
COc1ccc(CCNC(=O)Cc2c(C)c3c(cc(C)c4c(C)c(C)oc43)oc2=O)cc1OC	nt	nt	nt	nt	-7.8%	-10.2%
Brc1ccc([C@H]2C=C[C@H]3CCCN4CC[C@H]2[C@@H]3[C@]42CO2)cc1	-23.4%	?	-11.9%	nt	18.4µM*	11.6µM*
COc1cc(CNCCCSc2nnnn2C)cc(Br)c1OC	nt	nt	nt	nt	-6.1%	-19.2%
Cc1cccc2c1Sc1ccc(Cl)cc1CC2N1CCNCC1 (stereo not given)	?	-98.5*	23.1µM*	nt	16.4µM*	18.4µM*
O=C(CSc1ncc(-c2ccc(F)cc2)n1Cc1ccco1)Nc1ccc2c(c1)OCO2	-26.1%	-63.8*	-18.4%	nt	29.1µM*	?
CC1(C(=O)NS(=O)(=O)c2ccccc2Cl)CCN1C(=O)c1ccco1 (stereo not given)	10.5%	-12.0	19.4%	nt	-8.4%	-15.4%
CC1CCN(C(=O)Cn2nnc(-c3ccc(C(C)C)cc3)n2)CC1	-1.2%	23.7	3.9%	-2.8%	16.4µM*	?
CC(=O)NC(CCS(C)(=O)=O)C(=O)Nc1cc(Cl)ccc1Cl (stereo not given)	2.9%	12.2	-1.7%	13.3%	-7.2%	0.9%
COC(=O)c1ccc2c(c1)c(C#Cc1ccccc1)c(-c1ccccc1)n2C	0.8%	13.3	7.6%	?	20.6µM*	16.4µM*
COc1cccc(C2=CC(c3ccccc3F)n3ncc(C(=O)Nc4ccc(F)cc4)c3N2)c1 (stereo not given)	nt	nt	nt	nt	?	18.4µM*
COc1ccc(-c2ccc(NS(=O)(=O)c3ccc(C(C)=O)cc3)cc2)nn1	nt	nt	nt	nt	-28.2%	-21.9%
O=C(NC1CCCCC1)C(c1cccs1)N(C(=O)Cc1c[nH]c2ccccc12)c1ccc(F)cc1 (stereo not given)	1.5%	10.2	-0.8%	-16.3%	?	14.3%
O=[N+]([O-])c1ncccc1OCc1ccc(-c2ccccc2)cc1	-11.3%	-55.6*	-20.7%	19.6%	?	16.4µM*
O=C(Cn1c(=O)c2cccn2c2ccc(F)cc21)N1CCN(c2ccccc2)CC1	nt	nt	nt	nt	-12.0%	-15.3%
O=C(Nc1ccccc1Cl)c1cc(C2CCCN(C(=O)c3ccccc3)C2)on1 (stereo not given)	27.8%	-9.1	?	nt	18.4µM*	?
Cc1ccc(NC(=O)C2C(=O)N(CCO)C3(C)CC2c2ccccc2O3)cc1 (stereo not given)	0.0%	-15.4	2.1%	?	-17.6%	-17.9%
Cc1cc2c(cc1C)-n1nnnc1C(N1CCCNCC1)C(=O)N2 (stereo not given)	-3.6%	21.3	7.9%	nt	?	-17.4%
O=[N+]([O-])c1ccc(Cl)cc1Sc1nc2ccccc2o1	5.1%	-58.2*	-3.5%	-1.0%	?	?
SMILES	HT1080 IDH1KD tx	IL1B secr inh	HT1080NT lethal	ELG1 DNA repair	TDP1 cell CPT	DT40 TDP1 no CPT
Cc1c(C=O)ccc(N(C)C)c1C	nt	nt	nt	nt	12.3%	-10.9%
CC1CCCC(NC(=O)COC(=O)CCC(=O)c2ccc(F)cc2)C1C (stereo not given)	1.0%	2.7	0.0%	?	-21.2%	-23.8%
CCc1cccc(CC)c1NC(=O)CN(C)S(=O)(=O)c1ccc2c(c1)n(C)c(=O)c(=O)n2C	nt	nt	nt	nt	-28.4%	-15.7%
O=C(NCCN1CCC(n2c(=O)[nH]c3ccccc32)CC1)c1cccnc1Cl	11.6%	?	14.9%	nt	?	-27.9%
O=C(NC1CC1)c1ccc2c(c1)C1C3CCC(C3)C1C(c1ccccc1)N2 (stereo not given)	3.7%	?	3.6%	-22.4%	?	25.9µM*
O=C(O)c1ccc2c(c1)S(=O)(=O)c1cc(N3CCN(c4cnccn4)CC3)ccc1C2=O	5.4%	1.3	1.1%	nt	-2.7%	-11.1%
CCN1CCOC(=O)C1CC(=O)Nc1cc(Cl)ccc1C (stereo not given)	nt	nt	nt	nt	7.31µM*	14.6µM*
COc1ccccc1-n1c(-c2ccccc2)n[nH]c1=S	2.59µM*	20.8	?	1.6%	21.7%	2.3%
O=C(/C=C\c1ccco1)NC(=S)Nc1ccccc1O	?	-10.2	?	?	18.4µM*	?
Cc1ccc(NC(=O)Cn2cc(C(=O)c3ccco3)c3ccccc32)cc1	nt	nt	nt	nt	?	14.6µM*
